Measurements taken from PubChem BioAssay AID1159580 (chemical genetic matrix, 2015).
Where “and” joins values, the source holds several entries; their conditions need not be identical. Equal values may be shown once. About 2,000 (36%) of roughly 5,500 compounds were called active. Inconclusive results (about 18%) are left out. Cut-off read from the data, not from the text of the source: active = normalized growth mostly below about 0.91 (no sharp cut-off); inconclusive = no clear call, values can overlap the other calls; inactive = mostly above about 0.92. The list shows a part of the results. Where a SMILES comes first, the peptide text is derived from it. Bridges are numbered along the chain shown (N, C = ends). [ ]: non-standard residue; d: D form. The star is where a group is joined. Heptanoyl(6-Me) = CC(C)CCCCC(=O)*; Dab = NCC[CH](N)C(=O)O

Assay: chemical genetic growth profiling, strain panel (AID 1159580);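 note: tested at 20 µM; growth read once vehicle control cultures reached saturation at 30 °C; 1 = growth at the plate median or of vehicle wells; lower values mean less growth of the strain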
Details: S. cerevisiae deletion strains, growth OD
[1] = locus YHR030C, strain SLT2, stronger effect = lower value
[2] = locus YJL095W, strain BCK1, stronger effect = lower value
[3] = locus YJR066W, strain TOR1, stronger effect = lower value
[4] = locus YLR113W, strain HOG1, stronger effect = lower value
[5] = locus YNL183C, strain NPR1, stronger effect = lower value
[6] = locus YOR231W, strain MKK1, stronger effect = lower value
[7] = locus YPL256C, strain CLN2, stronger effect = lower value
[8] = locus YAL013W, strain DEP1, stronger effect = lower value
[9] = locus YGR078C, strain PAC10, stronger effect = lower value
[10] = locus YJR075W, strain HOC1, stronger effect = lower value
[11] = locus YMR307W, strain GAS1, stronger effect = lower value
[12] = locus YPL055C, strain LGE1, stronger effect = lower value
[13] = locus YPL241C, strain CIN2, stronger effect = lower value
[14] = locus YAL040C, strain CLN3, stronger effect = lower value
[15] = locus YDR363W, strain ESC2, stronger effect = lower value
[16] = locus YER002W, strain NOP16, stronger effect = lower value
[17] = locus YNL153C, strain GIM3, stronger effect = lower value
[18] = locus YNL175C, strain NOP13, stronger effect = lower value
[19] = locus YNL197C, strain WHI3, stronger effect = lower value
[20] = locus YNL224C, strain SQS1, stronger effect = lower value
[21] = locus YOR083W, strain WHI5 (second series), stronger effect = lower value

Measured: normalized growth

CCC(C)C1NC(=O)C(CCN)NC(=O)C(NC(=O)C(CCN)NC(=O)C(NC(=O)C(CCN)NC(=O)CCCCC(C)C)C(C)O)CCNC(=O)C(C(C)O)NC(=O)C(CCN)NC(=O)C(CCN)NC(=O)C(C(C)CC)NC1=O (configuration not stated) ({Heptanoyl(6-Me)}-[Dab]T[Dab][Dab][Dab]II[Dab][Dab]T; lactam 4-C; configuration not given here)
inactive: [1] 0.976 | [2] 0.985 | [3] 0.95 | [4] 0.967 | [5] 0.944 | [6] 0.971 | [7] 0.973

CC1(C)O[C@@H]2CC3C4C[C@H](F)C5=CC(=O)C=C[C@]5(C)[C@@]4(F)[C@@H](O)C[C@]3(C)[C@]2(C(=O)CO)O1 (some centres not stated)
inactive: [8] 1 | locus YAL021C, strain ccr4, stronger effect = lower value 1.01 | locus YAL026C, strain drs2, stronger effect = lower value 1 | locus YAL030W, strain snc1, stronger effect = lower value 1.01 | locus YBL061C, strain skt5, stronger effect = lower value 1.01 | locus YBR009C, strain hhf1, stronger effect = lower value 1.01 | locus YBR021W, strain FUR4, stronger effect = lower value 0.995 | locus YBR023C, strain chs3, stronger effect = lower value 1.03 | locus YBR171W, strain sec66, stronger effect = lower value 1.02 | locus YBR229C, strain ROT2, stronger effect = lower value 0.999 | locus YBR231C, strain swc5, stronger effect = lower value 1.01 | locus YBR279W, strain paf1, stronger effect = lower value 1.05 | locus YCL011C, strain gbp2, stronger effect = lower value 1.03 | locus YCL016C, strain dcc1, stronger effect = lower value 1.02 | locus YCL029C, strain bik1, stronger effect = lower value 1.01 | locus YCL061C, strain MRC1, stronger effect = lower value 1.03 | locus YCL069W, strain vba3, stronger effect = lower value 1.02 | locus YCR088W, strain abp1, stronger effect = lower value 1.01 | locus YDL005C, strain med2, stronger effect = lower value 1.02 | locus YDL035C, strain GPR1, stronger effect = lower value 0.982 | locus YDL040C, strain nat1, stronger effect = lower value 1.01 | locus YDL074C, strain BRE1, stronger effect = lower value 1 | locus YDL101C, strain DUN1, stronger effect = lower value 1.01 | locus YDL185W, strain tfp1, stronger effect = lower value 1.01 | locus YDL192W, strain arf1, stronger effect = lower value 1.01 | locus YDR001C, strain nth1, stronger effect = lower value 1.02 | locus YDR069C, strain doa4, stronger effect = lower value 1 | locus YDR101C, strain arx1, stronger effect = lower value 0.988 | locus YDR137W, strain rgp1, stronger effect = lower value 1.02 | locus YDR159W, strain sac3, stronger effect = lower value 0.973 | locus YDR162C, strain NBP2, stronger effect = lower value 0.993 | locus YDR195W, strain ref2 1.01 | locus YDR297W, strain sur2, stronger effect = lower value 1.01 | locus YDR318W, strain mcm21, stronger effect = lower value 1.02 | locus YDR334W, strain swr1, stronger effect = lower value 1.01 | locus YDR335W, strain msn5, stronger effect = lower value 1.02 | locus YDR388W, stronger effect = lower value 1.01 | locus YDR392W, strain spt3, stronger effect = lower value 0.975 | locus YDR502C, strain sam2, stronger effect = lower value 1.01 | locus YEL003W, strain gim4, stronger effect = lower value 1 | locus YEL037C, strain rad23, stronger effect = lower value 1.01 | locus YEL061C, strain CIN8 (second series), stronger effect = lower value 1.02 | locus YEL061C, strain CIN8, stronger effect = lower value 0.992 | locus YER015W, strain faa2, stronger effect = lower value 1.01 | locus YER016W, strain bim1, stronger effect = lower value 1.01 | locus YER110C, stronger effect = lower value 1.02 | locus YER111C, strain swi4, stronger effect = lower value 1.01 | locus YER155C, strain BEM2 (second series), stronger effect = lower value 1.02 | locus YER155C, strain BEM2, stronger effect = lower value 0.997 | locus YER167W, strain BCK2, stronger effect = lower value 1 | locus YFR010W, strain ubp6, stronger effect = lower value 1.01 | locus YGL078C, strain dbp3, stronger effect = lower value 1.02 | locus YGL086W, strain mad1, stronger effect = lower value 0.992 | locus YGL167C, strain pmr1, stronger effect = lower value 1.01 | locus YGL173C, strain kem1, stronger effect = lower value 1.01 | locus YGL227W, strain vid30, stronger effect = lower value 1.02 | locus YGL240W, strain doc1, stronger effect = lower value 0.997 | locus YGL248W, strain PDE1, stronger effect = lower value 1.01 | locus YGL253W, strain hxk2, stronger effect = lower value 1.01 | [9] 0.994 | locus YGR135W, strain pre9, stronger effect = lower value 1.07 | locus YGR252W, strain gcn5, stronger effect = lower value 1.07 | locus YHR013C, strain ard1, stronger effect = lower value 1.05 | locus YHR027C, strain rpn1, stronger effect = lower value 1.01 | [1] 0.99 and 0.972 | locus YHR079C, strain IRE1 (second series), stronger effect = lower value 1.01 | locus YHR079C, strain IRE1, stronger effect = lower value 0.969 | locus YHR094C, strain hxt1, stronger effect = lower value 1.02 | locus YHR129C, strain ARP1, stronger effect = lower value 0.997 | locus YHR142W, strain chs7, stronger effect = lower value 1.03 | locus YHR200W, strain rpn10, stronger effect = lower value 1.02 | locus YIL066C, strain RNR3, stronger effect = lower value 0.993 | locus YIL073C, strain SPO22, stronger effect = lower value 1.02 | locus YIL125W, strain kgd1, stronger effect = lower value 1.01 | locus YIR030C, strain dcg1, stronger effect = lower value 1.02 | locus YJL092W, strain hpr5, stronger effect = lower value 1.02 | locus YJL095W, strain BCK1 (second series), stronger effect = lower value 1.02 | [2] 1.01 and 0.978 | locus YJL115W, strain asf1, stronger effect = lower value 1.01 | locus YJL129C, strain trk1, stronger effect = lower value 1.02 | locus YJL134W, strain LCB3, stronger effect = lower value 1 | locus YJL154C, strain vps35, stronger effect = lower value 1.01 | locus YJL164C, strain tpk1, stronger effect = lower value 1.01 | locus YJL166W, strain qcr8, stronger effect = lower value 1.03 | locus YJL168C, strain set2, stronger effect = lower value 1.02 | locus YJL187C, strain SWE1 (second series), stronger effect = lower value 0.999 | locus YJL187C, strain SWE1, stronger effect = lower value 1.01 | locus YJR043C, strain POL32, stronger effect = lower value 0.988 | [3] 0.952 | [10] 0.994 | locus YKL009W, strain mrt4, stronger effect = lower value 0.996 | locus YKL068W, stronger effect = lower value 1.01 | locus YKL085W, strain MDH1 (second series), stronger effect = lower value 1.01 | locus YKL085W, strain MDH1, stronger effect = lower value 1.01 | locus YKL160W, strain elf1, stronger effect = lower value 1.03 | locus YKL190W, strain CNB1, stronger effect = lower value 0.994 | locus YKR001C, strain vps1, stronger effect = lower value 1 | locus YKR026C, strain gcn3, stronger effect = lower value 1.01 | locus YKR091W, strain srl3, stronger effect = lower value 1.01 | locus YLL001W, strain dnm1, stronger effect = lower value 1.01 | locus YLL026W, stronger effect = lower value 1.01 | locus YLL041C, strain sdh2, stronger effect = lower value 1.01 | locus YLR027C, strain aat2, stronger effect = lower value 1.01 | locus YLR039C, strain RIC1, stronger effect = lower value 1.05 | locus YLR058C, strain SHM2, stronger effect = lower value 1.01 | locus YLR102C, strain apc9, stronger effect = lower value 1.02 | [4] 0.994 | locus YLR221C, strain rsa3, stronger effect = lower value 1.02 | locus YLR258W, strain gsy2, stronger effect = lower value 1.01 | locus YLR262C, strain YPT6 (second series), stronger effect = lower value 1.04 | locus YLR262C, strain YPT6, stronger effect = lower value 0.968 | locus YLR268W, strain sec22, stronger effect = lower value 1.01 | locus YLR320W, strain mms22, stronger effect = lower value 1.04 | locus YLR330W, strain CHS5, stronger effect = lower value 1 | locus YLR342W, strain FKS1 (second series), stronger effect = lower value 1.01 | locus YLR342W, strain FKS1, stronger effect = lower value 1.02 | locus YLR357W, strain rsc2, stronger effect = lower value 1.01 | locus YLR370C, strain arc18, stronger effect = lower value 1.01 | locus YLR371W, strain rom2, stronger effect = lower value 1.01 | locus YLR384C, strain iki3, stronger effect = lower value 1.02 | locus YLR418C, strain cdc73, stronger effect = lower value 1.03 | locus YML016C, strain PPZ1, stronger effect = lower value 0.998 | locus YML032C, strain rad52, stronger effect = lower value 1.01 | locus YML120C, strain ndi1, stronger effect = lower value 1.03 | locus YML124C, strain tub3, stronger effect = lower value 1.01 | locus YMR058W, strain fet3, stronger effect = lower value 1.01 | locus YMR078C, strain ctf18, stronger effect = lower value 1.01 | locus YMR125W, strain sto1, stronger effect = lower value 1.03 | locus YMR129W, stronger effect = lower value 1.01 | locus YMR205C, strain PFK2, stronger effect = lower value 1.01 | locus YMR223W, strain ubp8, stronger effect = lower value 1.04 | locus YMR231W, strain pep5, stronger effect = lower value 1.01 | [11] 0.967 | locus YNL067W, strain RPL9B, stronger effect = lower value 0.993 | locus YNL071W, strain lat1, stronger effect = lower value 1.02 | locus YNL128W, strain TEP1, stronger effect = lower value 1.01 | [5] 0.975 | locus YNL209W, strain ssb2, stronger effect = lower value 1.02 | locus YNL233W, strain BNI4, stronger effect = lower value 1 | locus YNL248C, strain rpa49, stronger effect = lower value 1.01 | locus YNL250W, strain rad50, stronger effect = lower value 1.05 | locus YNL271C, strain bni1, stronger effect = lower value 1.02 | locus YNL298W, strain CLA4, stronger effect = lower value 1.01 | locus YNL307C, strain MCK1, stronger effect = lower value 1.03 | locus YNL322C, strain KRE1 (second series), stronger effect = lower value 1.03 | locus YNR049C, strain mso1, stronger effect = lower value 1 | locus YNR052C, strain pop2, stronger effect = lower value 1.01 | locus YOL012C, strain htz1 0.765 | locus YOL147C, strain pex11, stronger effect = lower value 1.02 | locus YOR001W, strain rrp6, stronger effect = lower value 0.98 | locus YOR061W, strain CKA2, stronger effect = lower value 1.01 | locus YOR069W, strain VPS5, stronger effect = lower value 1 | locus YOR070C, strain gyp1, stronger effect = lower value 1.03 | locus YOR080W, strain dia2, stronger effect = lower value 1.02 | locus YOR083W, strain WHI5, stronger effect = lower value 1.04 | locus YOR106W, strain vam3, stronger effect = lower value 1.04 | locus YOR136W, strain idh2, stronger effect = lower value 1.01 | locus YOR144C, strain elg1, stronger effect = lower value 1.01 | locus YOR184W, strain ser1, stronger effect = lower value 1.02 | [6] 0.986 | locus YOR265W, strain rbl2, stronger effect = lower value 1.01 | locus YOR270C, strain vph1, stronger effect = lower value 1.04 | locus YOR290C, strain snf2, stronger effect = lower value 0.985 | locus YOR316C, strain cot1, stronger effect = lower value 1.01 | locus YPL051W, strain arl3, stronger effect = lower value 1.01 | [12] 0.996 | locus YPL078C, strain atp4, stronger effect = lower value 1.02 | locus YPL106C, strain sse1, stronger effect = lower value 1.01 | locus YPL240C, strain hsp82, stronger effect = lower value 1.01 | [13] 1 | [7] 0.987 | locus YPR119W, strain clb2, stronger effect = lower value 1.02 | locus YPR141C, strain kar3, stronger effect = lower value 1.01 | locus YPR163C, strain tif3, stronger effect = lower value 1.02 | locus YPR167C, strain met16, stronger effect = lower value 1.01 | strain wtn01, stronger effect = lower value 1.01

N=c1ccn2c(n1)OC1C(O)[C@@H](CO)O[C@H]12 (some centres not stated)
inactive: [8] 0.99 | [14] 1 | [15] 0.986 | [16] 1.01 | [17] 1.02 | [18] 1 | [19] 1 | [20] 1.03 | locus YNL322C, strain KRE1, stronger effect = lower value 1 | [21] 1.03

CC(N)Cc1c[nH]c2ccc(OCc3cccs3)cc12 (configuration not stated)
inactive: [8] 1 | [14] 1.02 | [15] 0.984 | [16] 1.02 | [9] 1.01 | [10] 1 | [11] 1.02 | [17] 1.02 | [18] 0.986 | [19] 1.01 | [20] 1.01 | [21] 0.981 | [12] 1 | [13] 1.01
